A selection: hits, their analogues and other compounds. The true share with any hit is near 2%.
EP2 mod: EP2 receptor modulators, cAMP readout, primary screen, cell-based, HTRF cAMP, PGE2 stimulation; EP2-expressing cells, cAMP HTRF FRET, PGE2 co-stimulation; induction, % at 25 µM; 0.83% of 260,000 active;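 active = compounds whose cAMP rise, as percent of the full-agonist control response, exceeds 60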;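 note: rat C6 glioma line stably carrying human EP2 under a CMV promoter; the protocol text gives 20 µM as final concentration; 100% = response of wells given 1 µM PGE2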
EP2 antag: human EP2 receptor antagonists, primary screen, TR-FRET cAMP, C6 glioma cells. Prostaglandin E2 receptor EP2 subtype (Homo sapiens), P43116. C6 glioma cells expressing human EP2; cells stimulated with saturating PGE2. inhibition, % at 25 µM. 0.52% of 260,000 active;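 active = percent inhibition above 40 after rounding to a whole number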;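 note: rat C6 glioma host cells with rolipram phosphodiesterase inhibitor present; the protocol text gives 20 µM as final concentration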
S1P4 antagonist: S1P4 receptor antagonists, primary screen, cell-based; inhibition, % at 4.98 µM; S1P4-expressing cells, antagonist mode, reporter read-out; AID 1510, 2009; 0.26% of 220,000 active; Sphingosine 1-phosphate receptor 4 (Homo sapiens), O95977; in the data active = inhibition above about 29%;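 note: 0% = wells stimulated with agonist and 100% = vehicle wells without agonist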
S1P4 ag: S1P4 receptor agonists, primary screen, cell-based; S1P4-expressing cell line, agonist reporter assay; 0.35% of 220,000 active; Sphingosine 1-phosphate receptor 4 (Homo sapiens), O95977; activation, % at 4.98 µM; AID 1509, 2009; in the data active = activation above about 11%;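 note: 0% = DMSO vehicle and 100% = reference agonist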
S1P3 antag: S1P3 receptor antagonists, primary screen, cell-based. AID 485, 2006. CHO S1P3 NFAT-BLA reporter, FRET fluorescence, antagonist mode. Sphingosine 1-phosphate receptor 3 (Homo sapiens), Q99500. inhibition, % at 4.98 µM. 0.27% of 170,000 active;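 active = inhibition above the plate cutoff, the mean inhibition of test wells on that plate plus 3 SD, cut at about 28% in these data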;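 note: cells challenged with S1P at its EC80 of 0.8 µM; blue over green emission ratio from cleaved BLA substrate after 4 h stimulation; 0% = S1P-stimulated wells and 100% = unstimulated DMSO-only wells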
Target sequence (Q99500 whole entry, looked up): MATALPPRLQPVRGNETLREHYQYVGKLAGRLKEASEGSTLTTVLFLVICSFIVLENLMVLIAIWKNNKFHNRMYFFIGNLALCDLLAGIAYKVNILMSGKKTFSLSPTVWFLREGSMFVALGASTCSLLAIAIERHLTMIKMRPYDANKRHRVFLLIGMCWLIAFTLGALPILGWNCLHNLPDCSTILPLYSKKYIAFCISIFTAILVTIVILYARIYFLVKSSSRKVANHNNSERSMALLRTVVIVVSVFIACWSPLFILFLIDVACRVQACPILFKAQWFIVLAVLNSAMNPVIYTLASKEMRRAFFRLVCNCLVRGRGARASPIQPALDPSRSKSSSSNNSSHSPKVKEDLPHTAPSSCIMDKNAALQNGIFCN
Active calls of the source: *; nt = no result shown; ! = a repeat was not active.

SMILES	EP2 mod	EP2 antag	S1P4 antagonist	S1P4 ag	S1P3 antag
O=C(Cn1c(CC(=O)N2CCCC2)nc2ccccc21)Nc1ccc(F)c(Cl)c1	-30.6	17.5	nt	nt	nt
COc1cc(NS(=O)(=O)c2ccc(Nc3nc(-c4cccc([N+](=O)[O-])c4)cs3)cc2)nc(OC)n1	-67.5	44.7*	5.6	0.5	-1.1
Cc1nc2c3cc(F)ccc3n(Cc3ccccc3F)c2s1	60.2	6.6	-27.0	0.7	1.5
O=C1NC(=O)N(c2ccc(F)cc2)C(=O)/C1=C/c1ccc(N2CCOCC2)o1	-9.4	10.3	nt	nt	nt
O=S1(=O)N[C@H]2CC[C@H]3NS(=O)(=O)N[C@H]4CC[C@@H](N1)N4S(=O)(=O)N23	26.8	45.3*	nt	nt	nt
O=C(NCCc1nc(-c2ccncc2)n[nH]1)C1(c2ccc(Cl)cc2)CCCCC1	11.7	8.0	nt	nt	nt
O=[N+]([O-])c1cc(C(F)(F)F)ccc1NC1CCN(Cc2ccccc2)CC1	60.8*	8.1	-4.2	-1.7	10.6
Cc1nn(CC(=O)N2c3ccccc3NC(=O)C2(C)C)c(C)c1[N+](=O)[O-]	-7.4	4.7	-1.4	0.3	1.0
CC(C)N(CCC(=O)c1ccc2ccccc2c1)Cc1ccccc1	-10.6	76.1*	nt	nt	nt
CCC(C)(C)n1nnnc1C(c1ccc(C(F)(F)F)cc1)N1CCC(C)CC1 (centres undefined)	76.6*	4.3	nt	nt	nt
Cc1ccc(NC(=O)c2c(C)nc3ccccn23)c(C)c1	-30.1	10.2	nt	nt	nt
ClC(=Nc1cccc2ccccc12)N(c1ccccc1)c1ccccc1	37.8	39.7*	nt	nt	nt
CC1CCC2(C)c3[nH]c4ccccc4c3CCN2C1 (centres undefined)	-21.8	13.5	nt	nt	nt
O=c1[nH]c(N2CCCC2)nc2c1CCN(Cc1ccccc1O)C2	-20.3	nt	nt	nt	nt
COc1ccc(CCN(C(=O)c2ccccc2)C2=CC3CCC(C2)N3C)cc1OC (centres undefined)	10.3	7.3	-11.2	-0.7	85.4*
COc1ccc2c(c1)N(CC[C@H]1CCCCN1C)c1ccccc1S2	-55.2	41.3*	nt	nt	nt
O=C1c2ccccc2C(Nc2ccccc2)N1Cc1ccc2c(c1)OCO2 (centres undefined)	71.9*	8.9	3.9	0.9	6.3
COc1cccc(N(C(=O)Cc2cccs2)C(C(=O)NC2CCCC2)c2ccc(C)o2)c1 (centres undefined)	43.8	6.6	nt	nt	nt
Cc1ccc(-c2cc(-c3ccccc3)c3c(N)c(S(C)(=O)=O)sc3n2)cc1	20.6	6.1	-2.1	1.3	nt
CCOC(=O)c1cccc(NC(=O)CSc2nc3c(c(=O)n(C)c(=O)n3C)n2C(C)C)c1	-2.1	10.0	nt	nt	nt
CCC(=O)Oc1ccc2c(C)cc(=O)oc2c1C(=O)CC	3.5	3.6	-3.4	1.3	8.2
COc1ccc(C(=O)Nc2nc(-c3cccs3)cs2)cc1	-22.1	42.6*	-9.4	0.1	7.6
O=C(N1CCC2(CC1)CC(O)(c1nccs1)CO2)C1(c2ccc(Cl)cc2)CCC1 (centres undefined)	-53.4	nt	nt	nt	nt
CC(C)(C)C1=CC=C(C(C)(C)C)C(=O)C1=O	-47.4	101.5*	2.7	0.2	-8.4
COc1ccc(/C=C/C(=O)NC(=S)Nc2ccc(S(=O)(=O)Nc3cc(C)on3)cc2)cc1	-134.3	45.3*	nt	nt	nt
SMILES	EP2 mod	EP2 antag	S1P4 antagonist	S1P4 ag	S1P3 antag
COc1cc(NC(=S)NC(=O)c2ccc(C(C)(C)C)cc2)ccc1NC(=O)c1cccs1	42.9	7.4	-2.0	-0.5	16.9
O=C(C[N+]12CN3CN(CN(C3)C1)C2)c1ccc(-c2ccccc2)cc1	4.2	57.8*	nt	nt	nt
N=c1n(CC(N)=O)c2ccccc2n1Cc1ccccc1Cl	-38.8	10.5	nt	nt	nt
O=C(CC1Nc2ccccc2NC1=O)NCc1cccnc1 (centres undefined)	20.9	nt	-14.5	1.2	101.9*
Cc1oc2c(c1C(=O)Nc1cccc3ccccc13)CCCC2	24.5	12.8	11.8	-1.3	nt
CC1CCN(CCCNC(=O)C2CCN(S(=O)(=O)N3CCCCC3)CC2)CC1	-15.4	19.4	-8.0	1.4	-8.6
CC1(c2ccccc2)CC(c2ccccc2)=Nc2ccccc2N1 (centres undefined)	87.8*	7.7	-8.6	1.4	9.6
O=S(=O)(O)c1cc(S(=O)(=O)O)c2c(N=Nc3cccc4ccccc34)c(O)ccc2c1	6.9	35.5	nt	nt	nt
Cc1cc2cc(CN(CCc3ccccc3)Cc3nnnn3C3CCCCC3)c(=O)[nH]c2cc1C	65.7*	9.8	nt	nt	nt
O=C(O)c1ccccc1CN1CCC[C@@H](C(=O)O)C1	3.4	48.2*	nt	nt	nt
c1ccc2nc(N3CCCC3)c(N3CCCC3)nc2c1	68.0*!	11.0	-5.0	0.4	-11.0
O=C(CSC(=S)N1CCSCC1)c1ccc(Cl)cc1	-39.0	5.6	-17.8	1.5	16.5
O=C1OC2(CCCC2)OC(=O)C1=Cc1ccc(N2CCOCC2)o1	-59.9	4.9	nt	nt	nt
O=C(NCCNCc1ccccc1F)c1ccco1	-1.6	11.5	nt	nt	nt
O=C(NC1CCCCC1)C(c1ccccc1F)N(Cc1ccco1)C(=O)Cc1cccs1 (centres undefined)	63.5*	11.9	nt	nt	nt
COC(=O)C1=C(C)N(C)C(C)=C(C(=O)OC)C1c1ccccc1C	39.4	9.6	7.0	-0.3	-22.5
CC12CN3CC(C)(CN(C1)C3C(O)C(O)C(O)CO)C2O (centres undefined)	3.9	17.1	nt	nt	nt
Cc1ccc(C(=O)N/C(=C\c2ccccc2)C(=O)NCC2CCCO2)cc1 (centres undefined)	4.5	11.5	-9.2	-0.5	-7.9
CS(=O)(=O)c1sc2nc(-c3cccs3)cc(-c3ccccc3)c2c1N	26.2	48.8*	6.7	-0.1	35.4
COc1ccc(CNC(=O)C(c2ccncc2)N(C(=O)Cc2cccs2)c2ccccc2)cc1 (centres undefined)	-4.4	8.5	2.8	2.3	-0.7
CCOC(=O)C1CCCN(Cc2c(Cl)cccc2Cl)C1 (centres undefined)	60.8*	0.8	-23.2	-3.6	-11.1
CC1=C(C#N)c2nc(N)c(C#N)c(C)c2/C1=C\c1ccc(C)cc1	-111.0	39.7*!	-2.8	0.5	nt
O=C(Cc1cccc(F)c1)NCCN1CCC(O)(c2ccc(F)cc2)CC1	17.3	1.6	nt	nt	nt
C=CCOc1ccc(Cl)cc1CNC1CCCC1	62.2*	4.8	15.9	-0.9	-8.1
CC(C)COP(=O)(OCC(C)C)C(Nc1ccccc1)c1ccccc1 (centres undefined)	70.4*	3.3	6.5	0.5	17.4
CCc1ccc2[nH]c(=O)c(CN(Cc3ccc4c(c3)OCO4)Cc3nnnn3C3CCCC3)cc2c1	53.5	7.5	-2.0	-2.1	3.5
COc1cc2cc(C(c3nnnn3C(C)(C)C)N3CCc4ccccc43)c(=O)[nH]c2cc1OC (centres undefined)	30.1	149.6*	5.2	-0.4	-9.5
